Compound activity (PubChem BioAssay)
A selection: hits, their analogues and other compounds. The true share with any hit is near 6.5%.
LASV entry inh: Lassa virus entry inhibition | Lassa virus pseudotype entry inhibition, cell reporter | 300,000 tested, 1.2% active | Potency, µM (doses to about 37.9 µM), actives largely listed as inhibitors | AID 540256; calls by dose curve; tested in HEK293 cells; also: nearly all actives have a fitted effect of over 50% in size
FMDV antiviral: blocks foot and mouth disease virus; FMDV antiviral cell-based qHTS; Potency, µM (titrated, usually from 57.9 µM), actives largely listed as inhibitors; 410,000 tested, 1.2% active; AID 1159524; calls by dose curve; tested in HEK293T cells; also: read-out not given here; nearly all actives have a fitted effect of over 45% in size
Marburg entry inh: blocks Marburg virus binding to or entry into cells | Potency, µM (series often up to 37.8 µM), hits mostly inhibitors | 300,000 tested, 1.8% active | Marburg virus pseudotyped entry inhibition, cell reporter; calls by dose curve; tested in HEK293 cells
HCMV inh: human cytomegalovirus inhibition; activity change, negative = inhibition, % at 57.5 µM; AID 1259415; 410,000 tested, 4.5% active; HFF cells, HCMV-luciferase reporter, 72 h; stronger effect = lower value; in the data active = activity change below about -60%; inconclusive = no clear call, values can overlap the other calls; inactive = above about -39%
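Compounds were evaluated in HFFs infected with an HCMV luciferase reporter virus (MOI 1 PFU/cell). Luciferase in lysates collected 72 h post infection served as the replication measure.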
Vaccinia mCherry: inhibitors of vaccinia virus infection (mCherry reporter signal); Vaccinia virus mCherry reporter infection, fluorescence; Potency, µM (titrated, usually from 36.5 µM), usual class: inhibitors; 310,000 tested, 0.63% active; AID 720579; calls by dose curve; tested in A549 cells; also: nearly all actives have a fitted effect of over 35% in size
VACV Venus inh: inhibitors of vaccinia virus (Venus reporter); Vaccinia virus Venus reporter expression, fluorescence; Potency, µM (titrated, usually from 36.5 µM), hits mostly inhibitors; 330,000 tested, 0.46% active; calls by dose curve; tested in A549 cells; also: nearly all actives have a fitted effect of over 30% in size
Hits are given with their value; . = inactive; ? = inconclusive; / = no result given; ! = repeats disagree.

SMILES | LASV entry inh | FMDV antiviral | Marburg entry inh | HCMV inh | Vaccinia mCherry | VACV Venus inh
O=C(Nc1cccnc1Cl)c1cc([N+](=O)[O-])ccc1Cl | ? | . | ? | -75.1 | . | .
COc1ccc(NC(C)=O)cc1NC(=O)C1(c2cccs2)CCOCC1 | . | . | / | . | . | .
COc1cccc(-c2nc(NCc3ccccc3)c3ccccc3n2)c1O | / | . | / | . | / | /
O=C(c1ccc(S(=O)(=O)NCC2CCCO2)cc1)N1CCN(c2cccc(Cl)c2)CC1 (stereo not drawn) | / | ? | / | -70 | / | /
Cc1nnnn1/C(=C\c1ccccc1)C(=O)OCC(=O)Nc1ccc(Cl)cc1F | 20µM | 28µM | ? | -95 | . | ?
CCn1cc(C(=O)NC(C)CCc2ccccc2)c(=O)c2cc(S(=O)(=O)N(C)C)ccc21 (stereo not drawn) | 6.3µM | . | ? | . | . | .
COc1ccc(S[C@]2(C(=O)N3CCOCC3)CC(=O)N(c3ccc4ccccc4c3)[C@@H]2c2ccc(OC)cc2)cc1 | / | / | / | . | / | /
Cc1ccc(-c2ccc(CCC(=O)O)n2-c2cccc(O)c2)cc1 | . | . | . | . | . | .
CCN(CC)CCCn1c(C)cc2c(c1=O)[C@@H](c1cccc(Cl)c1)C(C#N)=C(N)O2 | / | / | 11.2µM | / | / | /
O=C(Nc1ccc(N2CCC(N3CCCCC3)CC2)c(C(=O)O)c1)c1ccccc1 | . | . | / | . | . | .
Cc1nc(N2CCN(Cc3ccc4c(c3)OCO4)CC2)c2oc3ccccc3c2n1 | . | 28µM | ? | . | . | .
COc1ccc(/C=C2\Sc3ccc(C(=O)NC4CC4)cc3N(C)C2=O)cc1OC | / | ? | / | . | / | /
CCN1CCN(c2ccc(NC(=O)c3ccc4c(c3)[nH]c(=O)n4Cc3ccc(OC)cc3)cc2)CC1 | ? | . | 7.94µM | ? | ? | ?
CC1(C)CC(=O)C(N=Nc2ccc(Br)cc2)=C(O)C1 | . | . | . | -60 | . | .
COc1cc(/C=C2/CC/C(=C/c3ccc(O)c(OC)c3)C2=O)ccc1O | / | . | / | . | . | .
O=C(CSc1nnc(-c2ccc(F)cc2)c2ccccc12)Nc1ccccc1 | . | . | . | -63.2 | . | .
c1ccc(-c2c[n+]3c(n2-c2ccccc2)SCC3)cc1 | . | ? | ? | . | . | .
Cc1ccc(/C=C/C(=O)c2ccc([N+](=O)[O-])o2)cc1 | / | ? | / | -79.2 | . | ?
c1ccc(CNc2ncnc3sccc23)cc1 | / | ? | / | -94 | / | /
COc1c(C)cc(Br)cc1C(=O)Nc1ccc(Cc2ccncc2)cc1 | . | ? | ? | -72 | . | .
O=C1OCCC=C1C(O)CCc1ccccc1 (stereo not drawn) | / | / | . | / | / | /
COC(=O)[C@@H](c1ccccc1Cl)N1CCc2sccc2C1 | / | . | / | / | . | .
COc1ccc(Nc2ncc3c(n2)CCN(Cc2cccc(F)c2F)C3)c(OC)c1 | . | . | / | . | . | .
O=C(c1ccccc1NS(=O)(=O)c1cccc([N+](=O)[O-])c1)N1CCCC1 | . | . | . | -79 | . | .
O=C(c1ccc(OC2CCN(CCc3ccccc3)CC2)cc1)N1CCCC1 | . | . | ? | -63 | . | .
SMILES | LASV entry inh | FMDV antiviral | Marburg entry inh | HCMV inh | Vaccinia mCherry | VACV Venus inh
CCCCn1c(N)c(N(CCOC)C(=O)C2CCN(S(=O)(=O)c3ccc(Cl)cc3)CC2)c(=O)[nH]c1=O | ? | . | ? | -70 | . | .
CC(Sc1nc2ccccc2c(=O)n1C)C(=O)N(C)C1CCCCC1 (stereo not drawn) | ? | ? | ? | -79 | . | .
O=C(c1ccc2ncsc2c1)N1CCN(c2ccccc2Cl)CC1 | ? | . | ? | ? | . | .
O=C(c1ccc2ncsc2c1)N1CCN(c2nc3ccccc3s2)CC1 | ? | ? | . | -73.8 | ? | .
Cc1ccccc1NC(=O)Cn1nnc(C(=O)NCc2ccco2)c1N | . | . | ? | . | ? | 4µM
O=C(Nc1ccc(F)cc1)Nc1ccc2snnc2c1 | . | . | ? | -75.1 | . | .
Cc1nc(N2CCCCC2)sc1C(=O)c1cccc([N+](=O)[O-])c1 | . | . | . | -73 | . | .
Cc1ccc(OCc2nc(-c3ccc(C(=O)NCCc4ccc(S(N)(=O)=O)cc4)cc3)oc2C)cc1 | / | . | . | . | . | .
COc1ccc(/C=N/NC(=O)COc2ccccc2-c2ccccc2)cc1 | ? | ? | ? | -68 | ? | 3.5µM
Cc1ccc(CCC(=O)Nc2ncc(Cc3cccc(Cl)c3Cl)s2)o1 | ? | . | ? | -64 | ? | ?
CC1=CC(C)(C(Cl)(Cl)Cl)C(C)=CC1=NO (stereo not drawn) | / | . | / | -69.3 | . | .
Cc1cc(Cl)c(S(=O)(=O)N2CCCC2)cc1OCC(=O)NC1CCCCC1 | ? | ? | ? | -96 | / | /
O=C(NCc1ccccc1)C1CCN(C(=O)c2cnn(-c3ccccc3)c2-n2cccc2)CC1 | / | . | . | . | . | .
Cc1ccc2oc(C(=O)N(Cc3ccccc3F)C3CCS(=O)(=O)C3)c(C)c2c1 (stereo not drawn) | . | . | ? | . | . | .
COc1ccc(-n2nc(C(=O)Nc3cccc(C)n3)c3c4ccccc4n(C)c3c2=O)cc1 | . | . | . | . | . | .
CCc1ccc2oc(-c3cc(N)ccc3Cl)nc2c1 | . | . | . | . | . | .
CCOC(=O)c1c(C)[nH]c(C)c1S(=O)(=O)N1CCN(c2cccc(C(F)(F)F)c2)CC1 | . | . | / | -101 | . | .
CCCc1nc2ccccc2c(C(=O)OC(C)C(=O)NCc2ccc3c(c2)OCO3)c1CC (stereo not drawn) | . | ? | ? | . | ? | 10µM
CCN(CC)S(=O)(=O)c1ccc(NC(=O)CC(NC(C)=O)c2ccccc2)cc1 (stereo not drawn) | . | . | . | -81 | . | .
CCOC(=O)C1CCC(CN(Cc2ccc(Cl)cc2)S(=O)(=O)c2cc(Cl)cc(Cl)c2)CC1 (stereo not drawn) | . | ? | / | . | . | .
COc1ccccc1NC(=O)Cn1c(=O)n(-c2ccc(C)cc2)c(=O)c2c1cnn2C | . | . | . | . | . | .
C=CCc1cc(Cl)ccc1OCCOCCNC(C)CC (stereo not drawn) | ? | . | 11µM | . | . | .
CCc1ccc(NC(=O)CN(c2ccc3c(c2)OCO3)S(=O)(=O)c2c(C)noc2C)cc1 | / | ? | / | -70.8 | . | .
CC1(C(=O)NCc2ccccc2)CN(S(C)(=O)=O)CC(=O)N1CCCn1ccnc1 (stereo not drawn) | / | . | / | . | . | .
C=CCN1C(=O)C2CCCCC2n2nnc(C(=O)OCC)c21 (stereo not drawn) | / | / | . | / | / | /
c1ccc2c(c1)Nc1cc3ccccc3cc1S2 | . | . | . | . | . | .
c1ccc(-c2nnc(SCc3nc4ccccc4[nH]3)n2Cc2ccco2)nc1 | . | ? | . | -64 | / | /
COc1ccc(CNC(=O)c2cnc3sc(N4CCCCCC4)nn3c2=O)cc1 | ? | . | / | . | . | .
